Only some compounds are listed: those with a hit (about 7.5% of all), similar ones and a draw of the others.
Rab9 promoter act: qHTS Assay for Rab9 Promoter Activators. Potency, µM (series often up to 9.22 µM), without a hit: top-dose activation, negative = inhibition, usual class: activators. AID 485297, 2010. Huh7 Rab9 promoter-luciferase reporter, luminescence, 24 h. 320,000 tested, 2.8% active; also: % of control where 0% means no effect; nearly all actives have a fitted effect of over 60% in size
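Cell-based reporter: Huh7 stable for Rab9 promoter-driven luciferase, plated in reduced-serum medium with 10% FBS at 1500 cells/well, compound-treated 24 h at 37 °C, luminescence read after 10 min reagent.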
ELG1 genotoxic: qHTS screen for small molecules that induce genotoxicity in human embryonic kidney (HEK293T) cells expressing luciferase-tagged ELG1; HEK293T ELG1-luciferase reporter, luminescence, 16 h; Potency, µM (titrated, usually from 46 µM), without a hit: at the top dose activity change, positive = activation, actives largely listed as activators; 330,000 tested, 1.3% active; also: % of control where 0% means no effect; nearly all actives have a fitted effect of over 60% in size
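Luminescence read-out: rising ELG1-luciferase signal, reflecting elevated ELG1 protein under genetic stress, flags genotoxic compounds. Cells were treated for 16 hr at 37 °C before ONE-Glo detection.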
NPC1 prom act: qHTS Assay for NPC1 Promoter Activators; 320,000 tested, 2.4% active; Potency, µM (top dose mostly 9.22 µM), inactives show top-dose activation, actives largely listed as activators; Huh7 NPC1 promoter luciferase reporter, 24 h; also: % of control where 0% means no effect; nearly all actives have a fitted effect of over 60% in size
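Luminescence read-out of NPC1 promoter-driven luciferase in stably transfected Huh7 cells; compounds delivered in DMSO and left 24 h at 37C, 5% CO2, qHTS titration format.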
Luc counter: Counterscreen for Luciferase (Kinase-Glo TM) Inhibition; Kinase-Glo luciferase, ATP luminescence, 8 min; Potency, µM (series often up to 38.3 µM), inactives show at the top dose activity change, negative = inhibition, most hits filed as inhibitors; 200,000 tested, 0.28% active; AID 1379, 2008; also: % is scaled to controls: 0 for no effect and ±100 for the full control effect; nearly all actives have a fitted effect of over 60% in size
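Compound is pinned into ATP-containing buffer (10 uM ATP, imidazole pH 7.2, 7 mM MgCl2). Kinase-Glo luciferase reagent is then added. Light output is recorded following an 8-min room-temperature incubation.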
FLuc modulator: qHTS profiling assay for firefly luciferase inhibitor/activator using purifed enzyme and Km concentrations of substrates (counterscreen for miR-21 project) | purified FLuc, Km substrates, luminescence inhibition | 360,000 tested, 6.9% active | Luciferin 4-monooxygenase (Photinus pyralis), P08659 | AID 588342, 2011 | Potency, µM (top dose mostly 57.5 µM), inactives show top-dose activity change, negative = inhibition, actives largely listed as inhibitors;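 also: plate controls were vehicle for no effect and reference inhibitor for full effect; nearly all actives have a fitted effect of over 55% in size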
Target sequence (P08659 whole entry, looked up): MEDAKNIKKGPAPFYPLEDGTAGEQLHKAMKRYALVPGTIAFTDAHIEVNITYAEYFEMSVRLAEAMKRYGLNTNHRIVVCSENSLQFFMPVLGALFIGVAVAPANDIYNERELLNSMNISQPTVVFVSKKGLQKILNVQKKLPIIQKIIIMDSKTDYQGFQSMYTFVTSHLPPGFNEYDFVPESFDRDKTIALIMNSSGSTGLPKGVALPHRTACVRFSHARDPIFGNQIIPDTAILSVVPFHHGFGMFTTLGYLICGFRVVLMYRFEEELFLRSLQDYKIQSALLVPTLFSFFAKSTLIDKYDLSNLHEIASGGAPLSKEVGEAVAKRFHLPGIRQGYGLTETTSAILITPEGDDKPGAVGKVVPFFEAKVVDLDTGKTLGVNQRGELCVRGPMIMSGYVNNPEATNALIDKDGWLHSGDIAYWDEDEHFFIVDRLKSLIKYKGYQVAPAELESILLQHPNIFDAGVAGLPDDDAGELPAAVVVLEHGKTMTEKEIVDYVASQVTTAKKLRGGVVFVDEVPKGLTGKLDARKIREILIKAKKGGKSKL
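Biochemical qHTS of compounds, final roughly 60 µM downward over six points, against 10 nM purified firefly luciferase using Km concentrations of substrates (10 uM D-luciferin, 10 uM ATP) in Tris acetate pH 7.5 buffer; luminescence output.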
SMN2 splice up: qHTS Assay for Enhancers of SMN2 Splice Variant Expression | HEK293 SMN2-luciferase splicing reporter, luminescence, 30-36 h | Potency, µM (doses to about 46.1 µM), for the others: top-dose activity change, positive = activation, most hits filed as activators | 210,000 tested, 2.8% active | AID 1458, 2008; also: % of control where 0% means no effect; nearly all actives have a fitted effect of over 55% in size
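qHTS luciferase splicing reporter: luminescence rises when SMN2 exon 7 is included in transfected HEK293 cells. Compound exposure lasted 30-36 h at 37C, with 4.5 mM final sodium butyrate as control, followed by a ONE-Glo read.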
* marks the source's active call; other numbers are inactive results; u = inconclusive; x = no result given; [ ] = another dose, or the depositor's remark. Calls follow the shape of the dose curve; as a rule, active = well fitted curve in the direction sought with a large enough effect; inconclusive = small, poorly fitted or top-dose-only effect, or another doubt; inactive = no such curve, though single readings can be large; an effect the other way counts as inactive or inconclusive. Potency is read from the fitted curve at half-maximal effect.

SMILES	Rab9 promoter act	ELG1 genotoxic	NPC1 prom act	Luc counter	FLuc modulator	SMN2 splice up
CC(C)c1ccc(Nc2nc(CC(=O)O)cs2)cc1	1.4µM*	u	1.3µM*	-4%	2.1µM*	x
Cc1ccc(S(=O)(=O)N2CCCC(c3nc4c(nnn4Cc4ccc(OC(F)(F)F)cc4)c(=O)[nH]3)C2)cc1 (stereo unspecified)	x	x	x	x	3%	-4%
C/C(N=NC(=[SH+])SCc1ccccc1)=C1\C=CC=CN1.[Cl][Cu]	x	x	x	0%[7.66 µM]	x	-64%[9.22 µM]
CCOc1ccc(N(C)S(=O)(=O)c2ccc(C)c(C(=O)N3CCN(Cc4ccc5c(c4)OCO5)CC3)c2)cc1	x	-8%	x	x	x	x
Brc1ccc(-c2cnc(-c3cccs3)o2)cc1	4µM*	u	u	-3%	5.4µM*	u
C=CCN=C1S/C(=C\c2ccc(N(C)C)cc2)C(=O)N1CC=C	u	6%	18%	x	21µM*	x
COc1ccc(-c2nn(-c3ccccc3)cc2/C=C/C(=O)NCCCn2ccnc2)cc1OC	4%	-10%	0%	1%	27µM*	x
CCCS(=O)(=O)NCc1cn2c(C)csc2n1	u	12µM*	u	1%	u	11µM*
O=[N+]([O-])c1cccnc1Oc1ccc(C2SCCS2)cc1	u	u	u	x	21µM*	x
O=C(CC1SC(=O)NC1=O)Oc1ccc(/C=N/NC(=O)c2ccccc2O)cc1 (stereo unspecified)	17%	9%	3%	x	17µM*	x
COc1ccc(OC)c(/C=N/NC(=O)c2cc3c(OC)cccc3[nH]2)c1	3%	-4%	8%	x	u	x
O=C(Oc1ccccc1C(=O)Nc1ccccc1)c1ccccc1Br	19%	u	-4%	2%	17µM*	23%
CC(Cn1cncn1)NC(=O)c1cc(COc2cccc(C(F)(F)F)c2)on1 (stereo unspecified)	20%	3%	8%	x	-13%	x
CC1(C)Cc2c(sc3nc(-c4cccs4)n(N)c(=O)c23)CO1	2.8µM*	-15%	u	-3%	6µM*	-9%
O=C(O)CCCN1C(=O)/C(=C\C(Cl)=C\c2ccccc2)SC1=S	-48%	-9%	-38%	x	9.5µM*	x
CCCN(C(=O)c1cc2c(=O)oc3ccccc3c2s1)c1ccc(CC)cc1	x	x	x	x	-1%	5%
COc1ccc(-n2nc(C(=O)NCC(=O)N3CCN(c4ccccc4)CC3)c3ccccc3c2=O)c(OC)c1	u	0%	u	x	0.54µM*	x
COc1ccc(C(=O)/C=C/Nc2ccc(NC(C)=O)cc2)cc1OC	-5%	4%	-4%	-1%	u	-1%
COc1cc(/C=C/C(=O)OCC(=O)NCCc2ccc(S(N)(=O)=O)cc2)ccc1OCC#N	3%	0%	0%	x	4%	x
CCc1ccc(OCc2nc(-c3ccc(OC)cc3)no2)c(Br)c1	x	x	x	x	-19%	x
O=C(Nc1ccc(OCC(=O)N2CCN(S(=O)(=O)c3ccccc3)CC2)cc1)c1ccco1	-1%	-4%	3%	-7%	11µM*	22%
COc1ccc(/C=N/NC(=O)c2cccc(C(=O)N/N=C/c3ccc(OC)cc3)n2)cc1	25%	u	15%	x	0.3µM*	x

Bioassay records from PubChem BioAssay.
